According to PubChem BioAssay AID463173 (ICCB-Longwood Screening Facility, Harvard Medical School, 2010):
Screen size: about 52,000 compounds; about 1,700 (3.3%) were called active. The list comes from a sample in which actives are over-represented; it also holds similar structures and randomly drawn compounds. Values without a mark were called inactive. Cut-off read from the data, not from the text of the source: active = survival mostly below about 52% (no sharp cut-off); inactive = mostly above about 56%.

system: Wild type; assay: growth inhibition of S. aureus wild type versus tarO mutant, primary screen, teichoic acid synthesis inhibitors, RN4220, OD600 (AID 463173); settings: S. aureus RN4220 wild type/DeltatarO growth, OD600, 18 h, stronger effect = lower value, screened at 18.75 µg/mL (by protocol)

Row | SMILES | survival
1 | Cc1ccc(CNC(=O)CN2Cc3ccccc3C2=O)cc1 | 76%
2 | Cc1ccc(C(=O)CSc2nc(-c3ccccc3)nc3c2CCCC3)c(C)c1 | 58%
3 | O=C(NCCN1CCOCC1)N1CCNC1=O | 110%
4 | Cc1ccc(-n2nc(-c3ccccc3)c3cnc4cc5c(cc4c32)OCO5)cc1C | 110%
5 | COc1cccc(Cn2c(CNC(=O)C(C)C)nc3cccnc32)c1 | 80%
6 | CC(CCc1ccccc1)NC(=O)CSc1n[nH]c(-c2ccc(F)cc2)n1 (stereo unspecified) | 134%
7 | CCOc1ccc(NC(=O)/C(C#N)=C\c2cc(C)n(C)c2C)cc1 | 103%
8 | Cc1ccc(N2CCN(S(=O)(=O)c3ccc4[nH]c5c(c4c3)CCCCC5)CC2)c(C)c1 | 135%
9 | CC1CCN(S(=O)(=O)c2ccc3c(ccc(=O)n3CC(=O)NCc3ccc(Cl)cc3)c2)CC1 | 59%
10 | CCOC(=O)c1ccccc1NC(=O)CCOc1ccccc1 | 6% (active)
11 | CC1CCCCN1C(=O)CSc1c2c(nc3cc(Cl)ccc13)CCCC2 (stereo unspecified) | -1% (active)
12 | Cc1ccc2cccc(NC(=O)c3ccc(-c4cc(Cl)ccc4Cl)o3)c2n1 | 71%
13 | Cc1cc(=O)[nH]c(SCC(=O)N(c2ccccc2)c2ccccc2)n1 | 103%
14 | O=C(Nc1cccc(C(F)(F)F)c1)c1ccc2snnc2c1 | 118%
15 | CCN(CC(O)COc1ccc(OCC(O)CN(CC)C2CCCCC2)cc1)C1CCCCC1 (stereo unspecified) | 109%
16 | CCCOc1ccc(C2C(=O)N(C3CCC(C)CC3)CC(=O)N2CCC2=CCCCC2)cc1OC (stereo unspecified) | 87%
17 | N#Cc1c(NC(=O)CN2CCCCC2)sc2c1CCC2 | 109%
18 | CC(C)(C)c1ccc(OCc2nc3ccccc3n2CCOc2ccccc2)cc1 | 7% (active)
19 | O=S(=O)(c1ccc(Cl)cc1)c1nc(-c2cccs2)oc1N1CCCCC1 | 45%

Row | SMILES | survival
20 | Cc1ccc(-c2nc(CS(=O)CC(=O)N3CCN(c4cccc(Cl)c4)CC3)c(C)o2)cc1 (stereo unspecified) | 5% (active)
21 | CCc1ccc(Nc2ncnc3sc4c(c23)CCCC4)cc1 | 68%
22 | Cc1ccc(CNC(=O)CCc2c(C)nn(-c3ccc(N4CCOCC4)nn3)c2C)cc1 | 135%
23 | COc1ccc(NC(=O)N2CCc3c([nH]c4ccc(OC)cc34)C2c2ccc(OC)cc2)cc1 (stereo unspecified) | 93%
24 | O=C(NCCc1nc2ccccc2n1CCCOc1ccc(Cl)cc1)C1CCCCC1 | 10% (active)
25 | Cc1ccc(C(C)C)c(OCC(O)CN2CCN(c3ccccc3F)CC2)c1 (stereo unspecified) | -3% (active)
26 | CCN(CC)C(=O)c1c(NC(=O)c2ccccc2F)sc2c1CCC(C(C)(C)C)C2 (stereo unspecified) | -3% (active)
27 | CCOC(=O)c1c(S(=O)(=O)N2CCC(C(=O)Nc3cccc(C#N)c3)CC2)c(C)n(C)c1C | 115%
28 | CCc1cccc(C)c1NC(=O)c1cc(CN2CCCC2)on1 | 72%
29 | Cc1ccc(Cl)c2c1N[C@@H](c1ccc(C(=O)O)cc1)[C@H]1CC=C[C@@H]21 | 10% (active)
30 | CCOc1ccc(-c2nc(SCC(=O)Nc3ccc4c(c3)OCO4)c(-c3ccc(F)cc3)[nH]2)cc1 | 98%
31 | CCc1cccc(CC)c1NC(=O)CN(C)S(=O)(=O)c1ccc2c(c1)n(C)c(=O)c(=O)n2C | 81%
32 | COc1ccccc1-c1nc(S(=O)(=O)c2ccccc2)c(N2CCC(C)CC2)o1 | -5% (active)
33 | CCCCn1c(NCc2ccc(OC)cc2O)nc2ccccc21 | 88%
34 | O=C(CSc1c2c(nc3ccc(Cl)cc13)CCCC2)N1CCCCC1 | 29%
35 | Cc1ccc(OC(=O)c2cc(-c3ccccc3)nc3ccc(C)cc23)cc1 | 61%
36 | COc1ccccc1-c1nc(SCC(=O)c2ccc(Cl)cc2)n[nH]1 | 131%
37 | CCc1nn2c(=O)c(S(=O)(=O)Nc3ccc(Br)cc3F)c(C)nc2s1 | 61%
38 | COC(=O)c1ccc(NC(=O)CN2CCCN(Cc3ccc(Cl)cc3)S2(=O)=O)cc1 | 110%

Row | SMILES | survival
39 | CN(C)c1ccc(C2CC(c3c(O)n(C4CCCCC4)c(=O)[nH]c3=O)=Nc3ccccc3S2)cc1 (stereo unspecified) | 85%
40 | CCc1nn2c(-c3ccccc3OC)ccnc2c1-c1ccc(F)cc1 | -11% (active)
41 | Cc1c(Cl)cccc1NC(=O)CCS(=O)(=O)c1ccc2c(c1)CC(C)N2C(=O)C1CC1 (stereo unspecified) | 85%
42 | CC(C)c1ccc(Nc2c(-c3ccccn3)nc3ccccn23)cc1 | -21% (active)
43 | Cc1ccc(NC(=O)c2cnn3c(C(F)F)cc(-c4ccccc4)nc23)cc1F | 86%
44 | O=C(Nc1c(Cl)cccc1Cl)c1cc(-c2ccc3c(c2)OCO3)on1 | 82%
45 | CSc1ncc(C(=O)N2CCN(c3ccc(Cl)cc3)CC2)c(C)n1 | 124%
46 | COc1ccc(C(=O)c2c(N)c(C(=O)Nc3cccc(OC)c3)c3ccccn23)cc1 | 95%
47 | COc1ccc(NC(=O)c2c(NC(=O)c3ccncc3)sc3c2CCC(C(C)(C)C)C3)cc1 (stereo unspecified) | 47%
48 | COc1ccc(/C=C/C(=O)Nc2ccc(Cl)c(Cl)c2)cc1 | 80%
49 | COC(=O)C(NC(=O)CCc1c(C)nc2cc(-c3cccc(F)c3)nn2c1C)C(C)C (stereo unspecified) | 80%
50 | CCN(CC)CCN(C(=O)c1ccco1)c1nc2ccc(Cl)cc2s1 | 87%
51 | CN(C)S(=O)(=O)Nc1ccc(-c2cn3ccsc3n2)cc1 | 14% (active)
52 | Cc1cccc(NC(=O)C(=O)c2cc(C)n(-c3ccccc3)c2C)c1C | 79%
53 | Cc1ccc(CN2C(=O)CN(C3CCC(C)CC3)C(=O)C2c2ccc(F)cc2)cc1 (stereo unspecified) | 119%
54 | CCC(C(=O)NCCc1ccc(OC)c(OC)c1)n1nc(C)c2sc3ccccc3c2c1=O (stereo unspecified) | 79%
55 | CC(C)(C)NC(=O)c1ccc2nc(CCc3ccccc3)oc2c1 | 65%
56 | Cc1ccc(CNC(=O)c2ccc(Cn3c(SCc4ccc(F)cc4)nc4cccnc43)cc2)o1 | 84%
